Some test systems named below: SR leukemia; RPMI-8226 leukemia; OVCAR-8 ovarian; OVCAR-5 ovarian; OVCAR-4 ovarian; SK-OV-3 ovarian; IGROV1 ovarian; OVCAR-3 ovarian; HS 578T breast; NCI/ADR-RES ovarian.
Common to all, as to experiment: NCI-60 one-dose screen, 48 h (100 = growth as untreated, 0 = no growth, -100 = all killed)
Conditions in all cases: 10 µM unless noted

The panel holds about 83,000 compounds, 20% with a hit somewhere; the sample as a whole holds those more often.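 Percent growth is the endpoint: 0 to 100 indicates growth inhibition (40 means 60% inhibition), 0 means no net growth, and negative values indicate cell death.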 Calls of active or inactive are those of the source. How the source made its calls: active means growth percent below 10; inactive means the rest.

For `Cc1ccc2c(c1)C(C)Cc1c(ncnc1-n1cnc3cc(C)ccc31)N2C` (stereo not given), the growth was 1.44% (active) in the experiment on SR leukemia; -0.691% (active) with RPMI-8226 leukemia; 0.0907% (active) in the experiment on OVCAR-8 ovarian; 79% (inactive) in the experiment on OVCAR-5 ovarian; 61.7% (inactive) in the experiment with OVCAR-4 ovarian; 5.86% (active) in the experiment with SK-OV-3 ovarian. Also, the growth in the experiment with IGROV1 ovarian is 21.9% (inactive); in the experiment with OVCAR-3 ovarian, 20.2% (inactive); in the experiment on HS 578T breast, 31.6% (inactive); with NCI/ADR-RES ovarian, 5.12% (active).
As to `COc1cc(/C=C2\CCC/C(=C\c3cc(CN4CCCC4)c(O)c(OC)c3)C2=O)cc(CN2CCCC2)c1O`, the growth in the experiment with SR leukemia was 8% (active); with RPMI-8226 leukemia, 14.2% (inactive); in the experiment on OVCAR-8 ovarian, 8.24% (active); in the experiment with OVCAR-5 ovarian, 39.9% (inactive); in the experiment on OVCAR-4 ovarian it was 47.1% (inactive); in the experiment with SK-OV-3 ovarian it was 102% (inactive). For the same compound, the growth is 52.7% (inactive) in the experiment with IGROV1 ovarian, 6.05% (active) in the experiment with OVCAR-3 ovarian, 63.7% (inactive) with HS 578T breast and 59.8% (inactive) in the experiment on NCI/ADR-RES ovarian.
As for `COc1cc(/C=C2\C(=O)N(CCCCn3c4ccccc4c(=O)c4ccccc43)c3ccccc32)cc(OC)c1O`, the growth is 14.7% (inactive) with SR leukemia; 35.2% (inactive) in the experiment on RPMI-8226 leukemia; 50.1% (inactive) with OVCAR-8 ovarian; 91% (inactive) in the experiment with OVCAR-5 ovarian; 56.1% (inactive) in the experiment on OVCAR-4 ovarian; 97.1% (inactive) in the experiment on SK-OV-3 ovarian. Besides, the growth with IGROV1 ovarian is 52.3% (inactive); in the experiment on OVCAR-3 ovarian, 31.6% (inactive); in the experiment with HS 578T breast it was 68.8% (inactive); in the experiment on NCI/ADR-RES ovarian, 48.6% (inactive).
Turning to `CCOC(=O)c1c(-c2ccc(OC)cc2)c(C#N)c2c(C#N)c(N)nn2c1N`, the growth in the experiment with SR leukemia was 0.886% (active); with RPMI-8226 leukemia it was 13.8% (inactive); in the experiment with OVCAR-8 ovarian, 43.9% (inactive); in the experiment with OVCAR-5 ovarian, 70.1% (inactive); with OVCAR-4 ovarian, 68.1% (inactive); in the experiment with SK-OV-3 ovarian, 45.8% (inactive). Further, the growth with IGROV1 ovarian was 24.6% (inactive); with OVCAR-3 ovarian, 5.29% (active); in the experiment with HS 578T breast, 27.7% (inactive); with NCI/ADR-RES ovarian it was 17.8% (inactive).
`Fc1ccc(NC(c2ccc(F)cc2)C2CCN(CCCCc3ccccc3)CC2)cc1` (stereo not given): the growth in the experiment on SR leukemia is -40.5% (active); in the experiment with RPMI-8226 leukemia, -17.6% (active); in the experiment with OVCAR-8 ovarian it was -21.9% (active); with OVCAR-5 ovarian, 59.1% (inactive); with OVCAR-4 ovarian, 50.6% (inactive); in the experiment on SK-OV-3 ovarian, 64.6% (inactive). Also, the growth with IGROV1 ovarian was 55.9% (inactive); with OVCAR-3 ovarian, 34% (inactive); in the experiment on HS 578T breast, 71.7% (inactive); in the experiment with NCI/ADR-RES ovarian, 49.5% (inactive).
On to `O=C1N=c2ccccc2=C1c1sc(=S)n(C2CC(=O)N(c3ccc(Cl)cc3)C2=O)c1O` (stereo not given), for which the growth in the experiment with SR leukemia was 36.5% (inactive); with RPMI-8226 leukemia it was 103% (inactive); in the experiment with OVCAR-8 ovarian, 98.6% (inactive); in the experiment on OVCAR-5 ovarian, 105% (inactive); in the experiment with OVCAR-4 ovarian, 103% (inactive); in the experiment with SK-OV-3 ovarian, 103% (inactive). For the same compound, the growth is 101% (inactive) in the experiment on IGROV1 ovarian, 109% (inactive) in the experiment on OVCAR-3 ovarian, 98.1% (inactive) with HS 578T breast and 102% (inactive) in the experiment on NCI/ADR-RES ovarian.
Take `COc1ccccc1/C=C1\COc2ccc(O)c(O)c2C1=O`: the growth in the experiment with SR leukemia was 8.02% (active); in the experiment with RPMI-8226 leukemia it was -19.3% (active); in the experiment on OVCAR-8 ovarian, 9.04% (active); in the experiment on OVCAR-5 ovarian, 28.3% (inactive); in the experiment with OVCAR-4 ovarian it was 28.1% (inactive); in the experiment with SK-OV-3 ovarian it was 60.3% (inactive). Besides, the growth with IGROV1 ovarian is 6.74% (active); with OVCAR-3 ovarian, -11.8% (active); in the experiment on HS 578T breast, 10.4% (inactive); with NCI/ADR-RES ovarian, 3.53% (active).
Regarding `CCOC(=O)c1cc2c(n1Cc1cc(OC)cc(OC)c1Br)-c1nc(NC(C)=O)sc1CCC2`, the growth in the experiment with SR leukemia is 58.9% (inactive); with RPMI-8226 leukemia it was 60.5% (inactive); in the experiment with OVCAR-8 ovarian, 64.9% (inactive); with OVCAR-5 ovarian it was 115% (inactive); with OVCAR-4 ovarian, 73.4% (inactive); with SK-OV-3 ovarian, 82.1% (inactive). Further, the growth is 87.5% (inactive) with IGROV1 ovarian, 81.4% (inactive) in the experiment on OVCAR-3 ovarian, 64.6% (inactive) with HS 578T breast and 78.6% (inactive) with NCI/ADR-RES ovarian.
As for `COc1cc(CO)cc2cc3ccccc3nc12`, the growth with SR leukemia was 96% (inactive); in the experiment with RPMI-8226 leukemia, 101% (inactive); in the experiment on OVCAR-8 ovarian, 101% (inactive); in the experiment with OVCAR-5 ovarian it was 106% (inactive); in the experiment with OVCAR-4 ovarian it was 107% (inactive); in the experiment on SK-OV-3 ovarian, 109% (inactive). Besides, the growth with IGROV1 ovarian is 106% (inactive); in the experiment with OVCAR-3 ovarian, 110% (inactive); in the experiment on HS 578T breast it was 108% (inactive); with NCI/ADR-RES ovarian, 111% (inactive).
Take `COc1cc(C=O)ccc1Oc1ccc([N+](=O)[O-])cc1[N+](=O)[O-]`: the growth was 80.7% (inactive) in the experiment on SR leukemia; 89.5% (inactive) in the experiment on RPMI-8226 leukemia; 93.7% (inactive) in the experiment with OVCAR-8 ovarian; 109% (inactive) in the experiment on OVCAR-5 ovarian; 97% (inactive) with OVCAR-4 ovarian; 96.4% (inactive) with SK-OV-3 ovarian. Besides, the growth in the experiment with IGROV1 ovarian was 105% (inactive); with OVCAR-3 ovarian, 107% (inactive); in the experiment on HS 578T breast, 93.1% (inactive); with NCI/ADR-RES ovarian, 99.6% (inactive).
As for `COc1ccc(Oc2nc(Nc3ccc(N4CCOCC4)cc3)ncc2NC(=O)c2cc(OC)cc(OC)c2)cc1`, the growth with SR leukemia is 34.7% (inactive); in the experiment with RPMI-8226 leukemia, 53.2% (inactive); with OVCAR-8 ovarian it was 92.1% (inactive); in the experiment with OVCAR-5 ovarian it was 123% (inactive); in the experiment with OVCAR-4 ovarian, 81.3% (inactive); in the experiment with SK-OV-3 ovarian it was 102% (inactive). Besides, the growth is 83.8% (inactive) with IGROV1 ovarian, 83.5% (inactive) with OVCAR-3 ovarian, 76.7% (inactive) in the experiment with HS 578T breast and 81.6% (inactive) with NCI/ADR-RES ovarian.
As for `CCCCCO/N=C\c1c2c(O)c3c(O)c(C)c4c(c3c1O)C(=O)C(C)(O/C=C\C(OC)C(C)C(OC(C)=O)C(C)C(O)C(C)C(O)C(C)/C=C\C=C(\C)C(=O)N2)O4` (stereo not given), the growth with SR leukemia is 13.5% (inactive); in the experiment on RPMI-8226 leukemia, 13.1% (inactive); in the experiment on OVCAR-8 ovarian, 26.7% (inactive); in the experiment on OVCAR-5 ovarian it was 49.2% (inactive); in the experiment on OVCAR-4 ovarian, 30.3% (inactive); in the experiment with SK-OV-3 ovarian it was 33.9% (inactive). The growth in the experiment with IGROV1 ovarian is 31.1% (inactive); in the experiment on OVCAR-3 ovarian, 19.4% (inactive); in the experiment with HS 578T breast, 1.16% (active); in the experiment on NCI/ADR-RES ovarian, 25.2% (inactive).
As for `Cc1ccc2[nH]c(=S)[nH]c(=O)c2c1`, the growth is 90.7% (inactive) with SR leukemia; 109% (inactive) in the experiment on RPMI-8226 leukemia; 104% (inactive) in the experiment on OVCAR-8 ovarian; 107% (inactive) in the experiment on OVCAR-5 ovarian; 102% (inactive) in the experiment with OVCAR-4 ovarian; 105% (inactive) in the experiment with SK-OV-3 ovarian. Moreover, the growth in the experiment on IGROV1 ovarian is 103% (inactive); in the experiment on OVCAR-3 ovarian, 105% (inactive); in the experiment with HS 578T breast, 104% (inactive); with NCI/ADR-RES ovarian it was 104% (inactive).
As to `CCOC(=O)c1cnn(CC(O)CC)c1NC(=O)NCc1ccccc1C(F)(F)F` (stereo not given), the growth in the experiment with SR leukemia was 114% (inactive); in the experiment on RPMI-8226 leukemia, 81% (inactive); with OVCAR-8 ovarian, 102% (inactive); with OVCAR-5 ovarian it was 103% (inactive); in the experiment on OVCAR-4 ovarian, 106% (inactive); in the experiment with SK-OV-3 ovarian it was 91.4% (inactive). Also, the growth is 94.9% (inactive) with IGROV1 ovarian, 107% (inactive) with OVCAR-3 ovarian, 109% (inactive) in the experiment on HS 578T breast and 95.4% (inactive) with NCI/ADR-RES ovarian.

(Values after PubChem BioAssay (NCI).)
